Measured values from PubChem BioAssay (Tox21).
Where “and” joins values, the source holds several entries; their conditions need not be identical. Equal values may be shown once. Inconclusive results are not listed. Where a call stands in place of a potency, no number is given. The source holds several records for some structures; these can differ, active in one and inactive in another. Calls of active or inactive are those of the source. Calls come from the whole dose curve; as a rule, active = well fitted curve in the direction sought with a large enough effect in the repeat runs; inconclusive = weak or mixed curves; inactive = no such curve, though single readings can be large; an effect the other way counts as inactive or inconclusive.

Target: Aryl hydrocarbon receptor (Homo sapiens) (UniProt P35869)
Sequence (P35869 whole entry, looked up): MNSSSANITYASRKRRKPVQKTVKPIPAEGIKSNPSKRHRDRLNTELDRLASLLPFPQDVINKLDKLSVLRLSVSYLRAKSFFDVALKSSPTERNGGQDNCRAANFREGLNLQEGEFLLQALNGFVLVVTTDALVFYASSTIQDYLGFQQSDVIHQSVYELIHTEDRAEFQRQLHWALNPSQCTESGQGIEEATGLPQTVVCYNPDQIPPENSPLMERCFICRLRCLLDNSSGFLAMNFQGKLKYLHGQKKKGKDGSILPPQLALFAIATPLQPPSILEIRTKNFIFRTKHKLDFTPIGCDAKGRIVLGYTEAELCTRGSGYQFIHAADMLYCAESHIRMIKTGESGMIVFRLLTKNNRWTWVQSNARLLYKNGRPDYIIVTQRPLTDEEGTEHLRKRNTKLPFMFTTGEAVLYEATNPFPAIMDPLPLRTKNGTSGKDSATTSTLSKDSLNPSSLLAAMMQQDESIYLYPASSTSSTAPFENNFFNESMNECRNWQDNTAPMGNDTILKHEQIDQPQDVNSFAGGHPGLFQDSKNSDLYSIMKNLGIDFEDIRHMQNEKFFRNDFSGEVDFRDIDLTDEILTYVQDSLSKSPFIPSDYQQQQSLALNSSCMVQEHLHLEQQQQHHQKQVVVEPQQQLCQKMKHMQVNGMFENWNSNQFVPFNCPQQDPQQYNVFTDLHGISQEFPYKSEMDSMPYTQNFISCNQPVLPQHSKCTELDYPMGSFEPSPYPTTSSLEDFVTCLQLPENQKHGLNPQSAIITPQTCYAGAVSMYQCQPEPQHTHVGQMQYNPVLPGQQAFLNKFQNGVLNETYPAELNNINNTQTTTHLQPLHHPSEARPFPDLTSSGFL
Assay: qHTS assay to identify small molecule that activate the aryl hydrocarbon receptor (AhR) signaling pathway (AID 743085); note: nearly all actives have a fitted effect of over 15% in size
Conditions: HepG2 AhR-luc (HG2L7.5c1), luciferase, 24 h; series mostly up to 70.3 µM
In short: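 Luminescence read-out: ONE-Glo reagent, 30 min at room temperature, in HG2L7.5c1 HepG2 reporter cells treated 24 h at 37C. Viability was measured beforehand by CellTiter-Fluor fluorescence after 30 min at 37C.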
Potency is the fitted concentration of half-maximal effect.

Row | Compound | Potency
1 | CC(=O)/C=C/C1=C(C)CCCC1(C)C | inactive
2 | COc1ccccc1NC(=O)CC(C)=O | 47.9 µM (active) and 27.3 µM (active)
3 | CC(C)=CCC/C(C)=C/CO | inactive
4 | C[C@]12CC[C@@H]3c4ccc(O)cc4C[C@@H](CCCCCCCCCS(=O)CCCC(F)(F)C(F)(F)F)[C@H]3[C@@H]1CC[C@@H]2O (stereo partly specified) | inactive
5 | CCCCOCCOCCSC#N | inactive
6 | C#C[C@]1(O)CC[C@H]2[C@@H]3CCc4cc(O)ccc4[C@H]3CC[C@@]21C | inactive
7 | Cc1c(N(C)C)c(=O)n(-c2ccccc2)n1C | inactive
8 | NC(=O)OCC(COC(N)=O)c1ccccc1 | inactive
9 | COc1ccc(O)cc1 | inactive
10 | C[C@]12C=CC(=O)C=C1CC[C@@H]1[C@@H]2C(=O)C[C@@]2(C)[C@H]1CC[C@]2(O)C(=O)CO | inactive
11 | CC(C)(C)CC(C)(C)c1ccc(O)c(-n2nc3ccccc3n2)c1 | inactive
12 | C/C=C/c1ccc(O)c(OC)c1 | inactive

Test system: not listed separately
Assay: qHTS assay to identify small molecule that activate the aryl hydrocarbon receptor (AhR) signaling pathway - cell viability counter screen (AID 743086); note: nearly all actives have a fitted effect of over 45% in size
Conditions: HepG2-AhR-luc viability, CellTiter-Fluor, 24 h; series mostly up to 70.3 µM
In short: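 HepG2-AhR-luc (HG2L7.5c1) cells, 4000/well, treated 24 h at 37 C with compound; viability measured as CellTiter-Fluor fluorescence after 30 min in the same wells as the luciferase read.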

Row | Compound | Potency
13 | CO[C@H]1C=CO[C@@]2(C)Oc3c(C)c(O)c4c(O)c(c(/C=N/N5CCN(C)CC5)c(O)c4c3C2=O)NC(=O)/C(C)=C\C=C[C@H](C)[C@H](O)[C@@H](C)[C@@H](O)[C@@H](C)[C@H](OC(C)=O)[C@@H]1C | 29.8 µM (active) and 27.4 µM (active) and 15.5 µM (active)
14 | NC(=O)NO | inactive
15 | CC1=C(/C=C/C(C)=C/C=C/C(C)=C/C(=O)O)C(C)(C)CCC1 | inactive
16 | c1ccc2[nH]c(-c3cscn3)nc2c1 | inactive
17 | O=C1OC(c2ccc(O)cc2)(c2ccc(O)cc2)c2ccccc21 | inactive
18 | NC(=O)N/N=C/c1ccc([N+](=O)[O-])o1 | inactive and 62.9 µM [cytotoxic] (active)
19 | CC1=NN(c2ccccc2)C(=O)C1 | inactive
20 | Cc1cccc(Nc2cc(Cl)nc(SCC(=O)O)n2)c1C | inactive
21 | CCc1cc(C(N)=S)ccn1 | inactive
22 | C[C@]12C[C@H](O)[C@H]3[C@@H](CCC4=CC(=O)CC[C@@]43C)[C@@H]1CC[C@@H]2C(=O)CO | inactive
23 | CCn1cc(C(=O)O)c(=O)c2ccc(C)nc21 | inactive
24 | CC(=O)/C=C/C1=C(C)CCCC1(C)C | inactive
25 | COc1ccccc1NC(=O)CC(C)=O | inactive
26 | CC(C)=CCC/C(C)=C/CO | inactive
27 | C[C@]12CC[C@@H]3c4ccc(O)cc4C[C@@H](CCCCCCCCCS(=O)CCCC(F)(F)C(F)(F)F)[C@H]3[C@@H]1CC[C@@H]2O (stereo partly specified) | inactive
28 | O=C(OCc1ccccc1)c1ccccc1 | inactive
29 | O=C(O)CN(CC(=O)O)CC(=O)O | inactive
30 | CCCCOCCOCCSC#N | inactive
31 | C#C[C@]1(O)CC[C@H]2[C@@H]3CCc4cc(O)ccc4[C@H]3CC[C@@]21C | inactive
32 | NC(=O)c1ccc([N+](=O)[O-])cc1Cl | inactive
33 | C[C@]12CC[C@@H]3c4ccc(O)cc4CC[C@H]3[C@@H]1CCC2=O | inactive
34 | Cc1c(N(C)C)c(=O)n(-c2ccccc2)n1C | inactive
35 | COc1ccc(C(=O)c2ccccc2)c(O)c1 | inactive
36 | NC(=O)OCC(COC(N)=O)c1ccccc1 | inactive
37 | COc1ccc(O)cc1 | inactive
38 | C[C@]12C=CC(=O)C=C1CC[C@@H]1[C@@H]2C(=O)C[C@@]2(C)[C@H]1CC[C@]2(O)C(=O)CO | inactive
39 | O=c1cc[nH]c(=O)[nH]1 | inactive
40 | CC(C)(C)CC(C)(C)c1ccc(O)c(-n2nc3ccccc3n2)c1 | inactive
41 | C/C=C/c1ccc(O)c(OC)c1 | inactive
